# Results published in the supplement of paper PMC6555819.
# Key:
# Test in all cases: PBM binding z-score (relative to random genomic background probes); higher = stronger binding; sequences stand for … in GC…GCGATTGACAGCGTAGAATGAAGG
# [1] = system: FXR:RXRa (NR concentration 270 nM, RXRa partner concentration 90 nM)
# Procedure, shortened: (§1)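 Binding z-scores take random background probes as their reference. They come from custom Agilent 4×180K protein-binding microarrays incubated 1 h with ligand-free nuclear receptor dimers, with antibodies against each partner (one per run) detecting binding. Scanned fluorescence was regression-normalized.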
# [2] = system: LXRa:RXRa (NR concentration 270 nM, RXRa partner concentration 90 nM)
# Procedure, shortened: as §1
# [3] = system: LXRa homodimer (NR concentration 270 nM)
# Procedure, shortened: as §1
# [4] = system: LXRb:RXRa (NR concentration 270 nM, RXRa partner concentration 90 nM)
# Procedure, shortened: as §1
# [5] = system: LXRb homodimer (NR concentration 270 nM)
# Procedure, shortened: as §1
# [6] = system: PPARa:RXRa (NR concentration 270 nM, RXRa partner concentration 90 nM)
# Procedure, shortened: as §1
# [7] = system: PPARg:RXRa (NR concentration 180 nM, RXRa partner concentration 90 nM)
# Procedure, shortened: as §1
# [8] = system: PPARg:RXRa 270nM:90nM, anti-RXR (NR concentration 270 nM, RXRa partner concentration 90 nM)
# Procedure, shortened: as §1
# [9] = system: PPARg:RXRa 30nM:10nM, anti-RXR (NR concentration 30 nM, RXRa partner concentration 10 nM)
# Procedure, shortened: as §1
# [10] = system: PPARg:RXRa 90nM:30nM, anti-RXR (NR concentration 90 nM, RXRa partner concentration 30 nM)
# Procedure, shortened: as §1
# [11] = system: PPARg:RXRa DBDmut IVT, anti-RXR (DBD mutation: RXRa K156A/R161A, NR concentration 270 nM, RXRa partner concentration 90 nM)
# Procedure, shortened: as §1
# [12] = system: PPARg:RXRa IVT, anti-PPARg (NR concentration 270 nM, RXRa partner concentration 90 nM)
# Procedure, shortened: as §1
# [13] = system: PPARg DBDmut:RXRa IVT, anti-PPARg (DBD mutation: PPARg1 K132A/R137A, NR concentration 270 nM, RXRa partner concentration 90 nM)
# Procedure, shortened: as §1
# [14] = system: PPARg DBDmut IVT, anti-PPARg (DBD mutation: PPARg1 K132A/R137A, NR concentration 270 nM)
# Procedure, shortened: as §1
# [15] = system: PPARg homodimer (NR concentration 180 nM)
# Procedure, shortened: as §1
# [16] = system: PXR:RXRa (NR concentration 270 nM, RXRa partner concentration 90 nM)
# Procedure, shortened: as §1
# [17] = system: PXR homodimer (NR concentration 270 nM)
# Procedure, shortened: as §1
# [18] = system: RARa:RXR (NR concentration 270 nM, RXRa partner concentration 90 nM)
# Procedure, shortened: as §1
# [19] = system: RARa homodimer (NR concentration 270 nM)
# Procedure, shortened: as §1
# [20] = system: RARb:RXRa (NR concentration 270 nM, RXRa partner concentration 90 nM)
# Procedure, shortened: as §1
Sequence,PBM binding z-score [1],PBM binding z-score [2],PBM binding z-score [3],PBM binding z-score [4],PBM binding z-score [5],PBM binding z-score [6],PBM binding z-score [7],PBM binding z-score [8],PBM binding z-score [9],PBM binding z-score [10],PBM binding z-score [11],PBM binding z-score [12],PBM binding z-score [13],PBM binding z-score [14],PBM binding z-score [15],PBM binding z-score [16],PBM binding z-score [17],PBM binding z-score [18],PBM binding z-score [19],PBM binding z-score [20]
CCTAGCAGGCCAATCTGGGGCACTCAAGGCTTGA,-0.393,-0.285,-0.624,-0.768,-1.24,0.967,0.549,0.547,-0.732,-0.289,3.51,3.96,-0.514,-1.4,-0.431,-0.51,-1.01,-0.273,-0.87,0.323
CAAACTAGGTCATCGGAAGGTCAAAGTCCGCATG,6.11,5.83,5.44,4.82,1.45,6.01,8.72,7.35,5.14,7.04,7.98,8.45,2.01,2.98,5.96,5.37,1.97,6.84,1.67,4.97
TGAATGCGGTTATAAGATCAGGGAACGTTGCAAA,-0.202,-0.262,-0.342,-0.407,-0.259,-0.272,-0.0336,0.0368,0.119,-0.242,-1.13,0.042,0.512,0.235,0.329,-0.103,0.0437,-0.0387,-0.0517,0.025
CCGACTTGGGCATAAGGTTACCATAAGCCAGCCC,0.141,1.54,-0.195,0.516,-1.29,0.631,0.738,0.712,-0.372,0.427,-0.117,-0.425,-0.991,-1.38,0.34,0.211,-0.364,0.822,-0.32,0.922
CGTCCAAGGTCAGAGAGGTCAGTGAGTGCCGAGT,6.29,5.06,3.37,4.79,0.412,5.19,3.71,4.4,0.893,2.59,2.89,3.66,-0.0729,-0.219,3.93,6.23,12.6,5.43,2.9,5.37
CAAACTAGGTCACAGAGGTCAAAATCCGTGCGTA,7.3,6.21,6.61,6.41,2.18,6.58,10,7.86,6.44,7.9,8.53,9.12,3.39,4.84,4.55,6.48,10.3,6.58,2.93,5.11
ATCTCTAGGTAAGCCTCAGTTCAGTGAAGAACGC,0.31,0.658,0.468,0.438,0.861,0.35,-0.00624,0.396,-0.0235,0.487,2.22,1.13,-0.0785,0.191,0.657,1.23,0.98,0.356,0.375,0.44
CCTGCTAGGTCATGGTAAGCTAATCTACAGTATG,3.82,2.46,0.0967,1.86,-0.0761,3.64,2.48,2.64,0.993,1.66,4.44,3.92,0.752,0.561,1.24,1.15,-0.26,2.32,-0.305,3.87
CCTGCTAGGTCAATGGTCTGCTAAAGCAGCTCGC,2.61,2.26,-0.00615,1.78,-0.252,2.75,2.2,2.86,-0.129,1.83,4.23,3.5,-0.516,-0.86,1.16,0.731,-0.482,1.36,-0.721,3.78
AGAAGGAGGTTAAGATCAGGGAAACAGAATACAT,1.65,1.79,0.422,2.19,1.11,2.82,1.84,1.67,0.855,1.19,1.24,1.78,1.73,0.272,2.06,1.5,1.36,1.51,1.44,1.85
GCAGACAGGTGAAACGCAGGTAATTCAGGGTGGC,-0.0187,-0.113,-0.552,-0.337,-1.33,0.845,0.419,-0.127,-0.526,-0.551,0.893,0.576,-0.406,-0.569,0.0586,-0.158,-0.351,0.462,-0.448,0.697
AGAACGTGGGCACGCTGAGTTGATAGCAGAGTAG,-0.602,-0.538,-0.448,-0.8,-1.22,-0.462,0.523,-0.265,-0.225,-0.405,-0.231,-0.143,0.109,-0.419,-0.518,-0.542,-0.719,-0.528,-0.906,-0.0707
CCCAGTTGGTCAGGAGGTCACACACCGGATATGA,3.51,3.58,1.99,3.58,0.535,4.21,3.56,3.79,1.07,3,0.556,3.46,-0.0435,-0.356,2.74,3.97,1.3,4.22,1.81,3.79
ATATGTAGGTTATCGGGTCATGCAGTTTGCGCAT,2.87,3.08,1.26,2.54,0.785,4.99,7.53,6.31,4.45,6.01,7.6,7.68,2.17,1.66,2.79,3.47,2.99,4.11,1.09,2.55
CCTCGGAGGACAGAAGGTCAGGGCTGTCCGCTTT,1.42,1.47,0.0831,1.07,-1.01,2.17,-0.206,1.07,-0.426,0.349,-0.131,0.148,-1.5,-1.83,1.43,1.65,-0.651,2.13,0.0268,3.47
CCGACTGGGGCAAAGGTTACCTTACTCAGTACGA,1.37,1.71,-0.345,1.98,-1.42,5.37,10.6,9.12,7.96,9.81,5,5.64,0.278,-0.11,1.61,2.22,-0.485,3.41,-0.487,2.19
CGAAATAGGTCATCCAGGACAGTGAATACATTGA,5.99,4.69,1.25,3.8,0.842,5.87,7.32,6.78,4.39,6.21,7.78,7.89,2.68,2.13,2.1,3.15,1.18,3.92,1.27,4.59
ATATGTAGGTTACATCCGGGTGATTCAGGCTATG,0.452,4.47,0.517,1.64,0.268,3.54,5.24,4.39,1.74,3.56,6.76,7.32,2.76,2.26,1.49,0.723,0.414,0.999,0.428,1.05
CCTCGGAGGACTGAAGGTCAGAGCTGTCCGCTTT,0.88,1.89,0.285,0.745,-0.722,1.46,-0.679,0.572,-0.9,-0.111,-0.418,-0.254,-2.59,-3.05,0.742,1.32,-0.196,1.28,-0.166,2.38
CGAACTAGGTCATCCAGGACAGTGGATACATTGA,4.72,2.32,0.245,1.99,0.307,4.9,7.83,5.84,4.33,5.96,7.91,7.98,1.6,0.738,2.41,1.89,1.23,2.52,1.24,4.03
TAGCCTAGGTCATGGGACAGTATACCACGCGAAC,5.01,3.4,0.47,3.01,0.331,4.29,3.92,3.74,1.14,2.55,1.93,3.38,0.841,0.664,2.06,1.99,-0.252,2.89,0.415,3.88
CCTACTGGGCCATCAGGTCATTGAGATCAACGTT,1.65,1.44,1.22,1.45,-0.336,2.93,3.04,3.58,1.41,3.12,4.42,4.78,0.317,0.581,1.13,2.08,2.14,2.31,-0.158,2.22
ACAGACAGGTGCGTGAAGGTAACTCAGCTGGACG,-0.446,-0.525,-0.81,-0.869,-0.883,-0.268,0.476,-0.586,-0.564,-0.492,-0.935,-0.58,0.0563,-0.077,-0.238,-0.583,-0.495,-0.585,-0.862,-0.307
TCTAGTTGGCCAAAGGTCACACACTCGAAATGCG,5.4,5.41,3.89,5.44,1.17,6.16,11,9.37,11.1,11.3,2.73,5.56,0.249,0.877,6.18,5.82,1.45,6.89,3.8,4.93
GCTATTAGTTGAAGGGGCAACCGAATGATTCTCG,-0.0427,-0.304,-0.118,0.151,-0.16,0.84,0.924,2.1,0.49,1.65,0.421,-0.0967,-0.209,0.191,1.03,-0.209,-0.028,0.0521,0.778,0.759
GCATATATGTAATACAAGGTGAAAGTCCGATTGT,0.416,0.403,0.269,0.457,0.00515,1.08,1.35,0.83,0.428,0.72,1.6,1.75,0.651,0.705,0.207,0.156,0.0966,1.35,0.0285,0.445
TCTATTAGTTGATTAGGGCACCCGAAACAGCGGA,0.613,0.698,0.336,0.367,0.572,0.646,0.343,1.83,3.73,2.91,2.25,1.68,0.695,1.2,1.1,0.419,0.671,0.573,1.64,0.873
ACTAGCTGGCCAAGTTTGGGTCACTCAAACAAAG,-0.286,-0.318,-0.768,0.339,-0.865,1.03,-0.347,0.0249,-0.62,-0.218,-0.306,0.303,-0.848,-0.239,-0.138,0.38,-0.487,0.811,-1.29,1.08
CGTCCAAGGACAAAGGTCAGTGAAGAGATGACGG,3.18,3.25,1,2.85,-0.0848,4.56,5.79,5.86,3.8,5.51,0.675,2.78,-0.53,-0.214,2.27,3.18,0.71,3.79,1.02,4.56
